{"source": "ChEMBL document CHEMBL1961873", "about": "“Compounds: GSK PKIS; Assays: Nanosyn kinase panel” (2012)", "data": [{"target": "Cyclin-dependent kinase 2 (Homo sapiens) (UniProt P24941)", "conditions": "at 0.1 µM", "units": {"inhibition": "%"}, "values": [{"smiles": "CC1=C(C(=O)Nc2cc(Cl)c3[nH]ncc3c2)C(c2ccc(C(F)(F)F)cc2)CC(=O)N1", "note": "(stereo not drawn)", "inhibition": -0.94}, {"smiles": "c1cc(-c2cnn3nc(N4CCOCC4)ccc23)nc(NC2CC2)n1", "inhibition": 6.45}, {"smiles": "CC(C)COC(=O)c1ccc2c(c1)/C(=C/Nc1ccc(S(N)(=O)=O)cc1)C(=O)N2", "inhibition": 82}, {"smiles": "Fc1ccc(-c2cc(-c3c[nH]nc3-c3ccccn3)ccn2)cc1", "inhibition": 2.51}, {"smiles": "COC(=O)c1sc(-n2cnc3cc(OC)c(OC)cc32)cc1OCc1ccccc1C(F)(F)F", "inhibition": 1.51}, {"smiles": "Nc1ncc(-c2cccc(S(N)(=O)=O)c2)c2scc(-c3ccc(F)c(Cl)c3)c12", "inhibition": 1.79}, {"smiles": "Fc1ccc(-c2nn3ncccc3c2-c2ccnc(Nc3ccc4c(c3)OCCO4)n2)cc1", "inhibition": 1.25}, {"smiles": "COc1cc(Nc2nccc(Nc3ccc4c(C)n[nH]c4c3)n2)cc(OC)c1OC", "inhibition": 0.73}, {"smiles": "O=C(O[C@H]1CN[C@H](C#Cc2cc3ncnc(Nc4ccc(Cc5ccccc5)cc4)c3s2)C1)N1CCOCC1", "inhibition": 0.69}, {"smiles": "Nc1nc(-c2ccc(F)cc2)c(-c2ccc3ncccc3n2)s1", "inhibition": 3.61}, {"smiles": "COc1ccc(-c2nn3ncccc3c2-c2ccnc(Nc3ccc4c(c3)OCCO4)n2)cc1", "inhibition": 0.22}, {"smiles": "CNC(=O)c1cncc(/C=C/c2ccccc2Cl)c1", "inhibition": 0.6}, {"smiles": "CCn1c(-c2nonc2N)nc2ccccc21", "inhibition": 1.31}, {"smiles": "N#Cc1c(NC(=O)CN2CCOCC2)sc2c1CCCC2", "inhibition": 3.4}, {"smiles": "NS(=O)(=O)c1ccc(N/N=C2\\C(=O)Nc3ccc4ncccc4c32)cc1", "inhibition": 93.4}, {"smiles": "Nc1nc(-c2cccc(Cl)c2)c(-c2ccc3ncccc3n2)s1", "inhibition": 1.23}, {"smiles": "c1ccc(-c2nc3n(c2-c2ccc4c(c2)OCO4)CCC3)nc1", "inhibition": 1.58}, {"smiles": "Cc1ccc(O)cc1Nc1ccnc2cc(-c3ccccn3)ccc12", "inhibition": 0.84}, {"smiles": "NS(=O)(=O)c1ccc(Nc2ncc(-c3ccccc3)o2)cc1", "inhibition": 48.2}, {"smiles": "COc1cccc(-n2ncc3c(N/N=C/c4ccc(F)cc4)ncnc32)c1", "inhibition": 10.1}, {"smiles": "CCc1nn2ncccc2c1-c1ccnc(NC2CC2)n1", "inhibition": 3.24}, {"smiles": "COc1ccc(CNC(=O)c2ccc(-c3cc(-c4nnc(C)o4)ccc3C)cc2)cc1", "inhibition": -2.09}, {"smiles": "CCCN(CCS(C)(=O)=O)Cc1ccc(-c2ccc3ncnc(Nc4ccc(OCc5cccc(F)c5)c(Cl)c4)c3c2)o1", "inhibition": 0.78}, {"smiles": "Cc1ccc2c(-c3ccnc(Nc4ccccc4)n3)c(-c3ccc(F)cc3)nn2n1", "inhibition": 2.27}, {"smiles": "COc1cc(/C=N/Nc2ncnc3[nH]ncc23)ccc1O", "inhibition": 3.26}, {"smiles": "FC(F)(F)c1cccc(-c2nn3ncccc3c2-c2ccnc(Nc3ccc4c(c3)OCCO4)n2)c1", "inhibition": 1.29}, {"smiles": "O=S(=O)(CCNCc1ccc(-c2ccc3ncnc(Nc4ccc(OCc5cccc(F)c5)c(Cl)c4)c3c2)o1)c1ccccc1", "inhibition": 2.32}, {"smiles": "CCn1c(-c2nonc2N)nc2c(C#CC(C)(C)O)ncc(OC3CCNCC3)c21", "inhibition": 3.56}, {"smiles": "COc1ccc2c(-c3ccnc(Nc4cccc(OC(F)(F)F)c4)n3)cnn2n1", "inhibition": 11.1}, {"smiles": "CC(C)(CO)CNC(=O)c1ccc2c(c1)/C(=N/Nc1ccc(S(N)(=O)=O)cc1)C(=O)N2", "inhibition": 87.3}, {"smiles": "NC(=O)c1sc(-n2cnc3ccc(C(F)(F)F)cc32)cc1OCc1ccccc1Br", "inhibition": 1.25}, {"smiles": "COC(=O)Nc1nc2ccc(Oc3ccc(NC(=O)Nc4cccc(Cl)c4)cc3)cc2[nH]1", "inhibition": -0.3}, {"smiles": "CS(=O)(=O)CCNCc1ccc(-c2ccc3ncnc(Nc4ccc(OCc5ccccc5)c(C(F)(F)F)c4)c3c2)o1", "inhibition": 6.22}, {"smiles": "COc1ccc2[nH]c3c4[nH]c5ccc(OC)cc5c4c4c(c3c2c1)C(=O)NC4=O", "inhibition": 1.85}]}, {"target": "Cyclin-dependent kinase 2 (Homo sapiens) (UniProt P24941)", "conditions": "at 1 µM", "units": {"inhibition": "%"}, "values": [{"smiles": "CC1=C(C(=O)Nc2cc(Cl)c3[nH]ncc3c2)C(c2ccc(C(F)(F)F)cc2)CC(=O)N1", "note": "(stereo not drawn)", "inhibition": 9.38}, {"smiles": "c1cc(-c2cnn3nc(N4CCOCC4)ccc23)nc(NC2CC2)n1", "inhibition": 50.7}, {"smiles": "CC(C)COC(=O)c1ccc2c(c1)/C(=C/Nc1ccc(S(N)(=O)=O)cc1)C(=O)N2", "inhibition": 86.6}, {"smiles": "Fc1ccc(-c2cc(-c3c[nH]nc3-c3ccccn3)ccn2)cc1", "inhibition": 5.92}, {"smiles": "COC(=O)c1sc(-n2cnc3cc(OC)c(OC)cc32)cc1OCc1ccccc1C(F)(F)F", "inhibition": 3.81}, {"smiles": "Nc1ncc(-c2cccc(S(N)(=O)=O)c2)c2scc(-c3ccc(F)c(Cl)c3)c12", "inhibition": 2.91}, {"smiles": "Fc1ccc(-c2nn3ncccc3c2-c2ccnc(Nc3ccc4c(c3)OCCO4)n2)cc1", "inhibition": 3.7}, {"smiles": "COc1cc(Nc2nccc(Nc3ccc4c(C)n[nH]c4c3)n2)cc(OC)c1OC", "inhibition": 3.22}, {"smiles": "O=C(O[C@H]1CN[C@H](C#Cc2cc3ncnc(Nc4ccc(Cc5ccccc5)cc4)c3s2)C1)N1CCOCC1", "inhibition": 0.19}, {"smiles": "Nc1nc(-c2ccc(F)cc2)c(-c2ccc3ncccc3n2)s1", "inhibition": 0.25}, {"smiles": "COc1ccc(-c2nn3ncccc3c2-c2ccnc(Nc3ccc4c(c3)OCCO4)n2)cc1", "inhibition": 0.43}, {"smiles": "CNC(=O)c1cncc(/C=C/c2ccccc2Cl)c1", "inhibition": -0.73}, {"smiles": "CCn1c(-c2nonc2N)nc2ccccc21", "inhibition": 2.17}, {"smiles": "N#Cc1c(NC(=O)CN2CCOCC2)sc2c1CCCC2", "inhibition": 4.28}, {"smiles": "NS(=O)(=O)c1ccc(N/N=C2\\C(=O)Nc3ccc4ncccc4c32)cc1", "inhibition": 86.6}, {"smiles": "Nc1nc(-c2cccc(Cl)c2)c(-c2ccc3ncccc3n2)s1", "inhibition": 0.95}, {"smiles": "c1ccc(-c2nc3n(c2-c2ccc4c(c2)OCO4)CCC3)nc1", "inhibition": -5.6}, {"smiles": "Cc1ccc(O)cc1Nc1ccnc2cc(-c3ccccn3)ccc12", "inhibition": 6.62}, {"smiles": "NS(=O)(=O)c1ccc(Nc2ncc(-c3ccccc3)o2)cc1", "inhibition": 109}, {"smiles": "COc1cccc(-n2ncc3c(N/N=C/c4ccc(F)cc4)ncnc32)c1", "inhibition": 48.5}, {"smiles": "CCc1nn2ncccc2c1-c1ccnc(NC2CC2)n1", "inhibition": 10.4}, {"smiles": "COc1ccc(CNC(=O)c2ccc(-c3cc(-c4nnc(C)o4)ccc3C)cc2)cc1", "inhibition": -1.7}, {"smiles": "CCCN(CCS(C)(=O)=O)Cc1ccc(-c2ccc3ncnc(Nc4ccc(OCc5cccc(F)c5)c(Cl)c4)c3c2)o1", "inhibition": -1.6}, {"smiles": "Cc1ccc2c(-c3ccnc(Nc4ccccc4)n3)c(-c3ccc(F)cc3)nn2n1", "inhibition": 0.79}, {"smiles": "COc1cc(/C=N/Nc2ncnc3[nH]ncc23)ccc1O", "inhibition": 28.3}, {"smiles": "FC(F)(F)c1cccc(-c2nn3ncccc3c2-c2ccnc(Nc3ccc4c(c3)OCCO4)n2)c1", "inhibition": 0.77}, {"smiles": "O=S(=O)(CCNCc1ccc(-c2ccc3ncnc(Nc4ccc(OCc5cccc(F)c5)c(Cl)c4)c3c2)o1)c1ccccc1", "inhibition": 2.63}, {"smiles": "CCn1c(-c2nonc2N)nc2c(C#CC(C)(C)O)ncc(OC3CCNCC3)c21", "inhibition": 1.76}, {"smiles": "COc1ccc2c(-c3ccnc(Nc4cccc(OC(F)(F)F)c4)n3)cnn2n1", "inhibition": 60.1}, {"smiles": "CC(C)(CO)CNC(=O)c1ccc2c(c1)/C(=N/Nc1ccc(S(N)(=O)=O)cc1)C(=O)N2", "inhibition": 93.6}, {"smiles": "NC(=O)c1sc(-n2cnc3ccc(C(F)(F)F)cc32)cc1OCc1ccccc1Br", "inhibition": 1.52}, {"smiles": "COC(=O)Nc1nc2ccc(Oc3ccc(NC(=O)Nc4cccc(Cl)c4)cc3)cc2[nH]1", "inhibition": -1.22}, {"smiles": "CS(=O)(=O)CCNCc1ccc(-c2ccc3ncnc(Nc4ccc(OCc5ccccc5)c(C(F)(F)F)c4)c3c2)o1", "inhibition": 8.37}, {"smiles": "COc1ccc2[nH]c3c4[nH]c5ccc(OC)cc5c4c4c(c3c2c1)C(=O)NC4=O", "inhibition": 3}]}]}
